Results from ChEMBL document CHEMBL4513216, “Probing the Open Global Health Chemical Diversity Library for Multistage-Active Starting Points for Next-Generation Antimalarials” (ACS Infect Dis, 2020).
Among all 68,000 compounds or so, about 2,700 (4%) showed an effect of 50% or more. Only a selection was taken, and strong results are over-represented in it overall.

The compounds below were run on Plasmodium berghei (assay: Screen against P. berghei liver stage (PbLuc), transformed with Luciferase, at 2uM). Settings: tested at 2 uM.
Format: functional, HepG2

Point of comparison: COc1coc(C(=O)Nc2nc(C)cs2)cc1=O, INHIBITION -1.29%. Against it:
- CCC(C)c1csc(NC(=O)Cc2csc(-c3nnc[nH]3)n2)n1 (centres undefined) — lower, -5.58%
- O=C(CCn1c(C(F)(F)F)cc2cccnc21)N1CCOCC1 — higher, 48.65%
- CN(C)C(C(=O)N1CCC(N2CCSCC2)CC1)c1ccccc1F (centres undefined) — higher, 4.18%
- CN(CC1Cc2ccccc2CN1C)c1nc(N)nc2c1CCNCC2 (centres undefined) — higher, 52.98%
- CN(Cc1ccc(-n2cccn2)cc1)c1nc(N)nc2c1CCNCC2 — higher, 18.01%
- CN(Cc1ccccc1-n1cccn1)c1nc(N)nc2c1CCNCC2 — higher, 5.86%
- Cc1nc2c(c(NCC3Cc4ccccc4CN3C)n1)CCNCC2 (centres undefined) — higher, 43.44%
- Cc1nc2c(c(N(C)CC3Cc4ccccc4CN3C)n1)CCNCC2 (centres undefined) — higher, 57.75%
- Cc1nc2c(c(N(C)Cc3ccccc3-n3cccn3)n1)CCNCC2 — lower, -19.21%
- Cc1nc(N)cc(C2CCN2CCC(N)=O)n1 (centres undefined) — higher, 11.32%
- Cc1ncsc1CN1C[C@@H]2CCCO[C@@H]2[C@H](N(C)C(C)C)C1 — lower, -10.13%
- Cn1cnc2c1CCN(CC(=O)N(Cc1ccccc1F)C1CC1)C2 — higher, 18.99%
- O=C(NCCc1cc2nc(-c3ccncc3)ccn2n1)C1CCOCC1 — higher, 9.9%
- CS(=O)(=O)Cc1ccc(C(=O)N2CCCC(n3cncn3)C2)o1 (centres undefined) — higher, 12.7%
- Cc1occc1C(=O)N1CCC2(CCC(=O)N(CC(N)=O)C2)CC1 — lower, -26.32%
- O=C(c1nc2sccn2c1-c1ncc[nH]1)N1CCCCC1 — lower, -1.65%
- CCN(Cc1ncc(C(C)(C)C)o1)Cc1ccccc1C — lower, -47.18%
- Cc1cccc(CN(Cc2ccccn2)Cc2ncc(C(C)(C)C)o2)c1 — higher, 43.44%
- CCN(Cc1cccc(Cl)c1)Cc1ncc(C(C)(C)C)o1 — higher, 81.59%
- OC1(CNc2ccc(Br)cn2)CCOCC1 — lower, -58.79%
- CC(C)(C)C(=O)NCCNCc1ccc(Cl)c2cccnc12 — lower, -53.16%
- OC(CNCCn1cccn1)c1cccc(Br)c1 (centres undefined) — lower, -69.91%
- CN(C)CCNC(=O)c1noc2c1CN(C(=O)N(C)C)CC2 — higher, 59.76%
- CC(C)NC(=O)N1CCc2onc(C(=O)Nc3cccnc3)c2C1 — higher, 18.87%
- CC(C)NC(=O)N1CCc2onc(C(=O)NCCN(C)C)c2C1 — higher, 42.62%
- Cc1ccc(CN2CCc3onc(C(=O)Nc4cccnc4)c3C2)o1 — higher, 34.37%
- CC(C)C(=O)N1CCc2onc(C(=O)NCCN(C)C)c2C1 — higher, 11.37%
- CN(C)C(=O)N1CCc2onc(C(=O)Nc3cccnc3)c2C1 — higher, 67.19%
